The supplement of paper PMC6288085
Where a name gives a salt, the structure may show the parent alone. ± gives the uncertainty stated by the source.

The compounds below were run on Caenorhabditis elegans N2 (assay: food intake (mean delta OD600 / animal over 72 h) with 50 uM loxapine co-treatment (OD600 units per animal); higher = more food eaten (less suppression of loxapine-induced hyperphagia)). Conditions: first compound 33 µM, loxapine concentration 50 µM.
Description: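 C. elegans N2 adults (FUDR-sterilised, day 1) in 96-well plates fed gamma-irradiated bacteria. Each library drug (MedChemExpress FDA-approved library) at 33 uM was combined with loxapine at 50 uM. Food intake was measured as bacterial clearance: the change in OD600 from day 1 to 72 h, normalised per animal (mean over 14-21 wells of about 10-12 worms). Drugs flagged for bacterial lysis or sickness were excluded by the authors.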

SMILES | food intake
Clc1ccc(COC(Cn2ccnc2)c2ccc(Cl)cc2Cl)c(Cl)c1 (stereo not given) [miconazole (nitrate)] + CN1CCN(C2=Nc3ccccc3Oc3ccc(Cl)cc32)CC1 [loxapine] | 0.0169 ± 0.005
Cc1cc(C)cc(OCC2CNC(=O)O2)c1 (stereo not given) [metaxalone] + CN1CCN(C2=Nc3ccccc3Oc3ccc(Cl)cc32)CC1 [loxapine] | 0.0236 ± 0.003
CCN(CC)C(=O)c1cccc(C)c1 + CN1CCN(C2=Nc3ccccc3Oc3ccc(Cl)cc32)CC1 [loxapine] | 0.023 ± 0.0029
Nc1nnc(-c2cccc(Cl)c2Cl)c(N)n1 [lamotrigine] + CN1CCN(C2=Nc3ccccc3Oc3ccc(Cl)cc32)CC1 [loxapine] | 0.0237 ± 0.008
O=c1n(CCCN2CCN(c3cccc(Cl)c3)CC2)nc2ccccn12 [trazodone (hydrochloride)] + CN1CCN(C2=Nc3ccccc3Oc3ccc(Cl)cc32)CC1 [loxapine] | 0.0285 ± 0.035
CC1=C(C)C(=O)C(C(CCCCCC(=O)O)c2ccccc2)=C(C)C1=O (stereo not given) [seratrodast] + CN1CCN(C2=Nc3ccccc3Oc3ccc(Cl)cc32)CC1 [loxapine] | 0.0265 ± 0.0088
CC[C@H]1OC(=O)[C@H](C)[C@@H](O[C@H]2C[C@@](C)(OC)[C@@H](O)[C@H](C)O2)[C@H](C)[C@@H](O[C@@H]2O[C@H](C)C[C@H](N(C)C)[C@H]2O)[C@](C)(O)C[C@@H](C)[C@@H]2N[C@@H](COCCOC)O[C@H]([C@H]2C)[C@]1(C)O [dirithromycin] + CN1CCN(C2=Nc3ccccc3Oc3ccc(Cl)cc32)CC1 [loxapine] | 0.0208 ± 0.0079
NC12CC3CC(CC(C3)C1)C2 [amantadine (hydrochloride)] + CN1CCN(C2=Nc3ccccc3Oc3ccc(Cl)cc32)CC1 [loxapine] | 0.0253 ± 0.003
Cc1ccnc(NS(=O)(=O)c2ccc(N)cc2)n1 [sulfamerazine] + CN1CCN(C2=Nc3ccccc3Oc3ccc(Cl)cc32)CC1 [loxapine] | 0.0224 ± 0.0031
C[C@@H]1CCN(C(=O)CC#N)C[C@@H]1N(C)c1ncnc2[nH]ccc12 [tofacitinib (citrate)] + CN1CCN(C2=Nc3ccccc3Oc3ccc(Cl)cc32)CC1 [loxapine] | 0.0227 ± 0.0047
O=C1N=C(O)NC1(c1ccccc1)c1ccccc1 [phenytoin (sodium)] + CN1CCN(C2=Nc3ccccc3Oc3ccc(Cl)cc32)CC1 [loxapine] | 0.0233 ± 0.0031
CCOCC(O)COc1ccc(NC(=O)CC[S+](C)C)cc1 (stereo not given) [Suplatast (tosilate)] + CN1CCN(C2=Nc3ccccc3Oc3ccc(Cl)cc32)CC1 [loxapine] | 0.0232 ± 0.0036
CN(C)CCOC(c1ccccc1)c1ccccc1.Cn1c(=O)c2[nH]c(Cl)nc2n(C)c1=O [dimenhydrinate] + CN1CCN(C2=Nc3ccccc3Oc3ccc(Cl)cc32)CC1 [loxapine] | 0.0239 ± 0.0029
Cc1cccc(-c2nn3c(c2-c2ccnc4ccc(C(N)=O)cc24)CCC3)n1 + CN1CCN(C2=Nc3ccccc3Oc3ccc(Cl)cc32)CC1 [loxapine] | 0.0252 ± 0.0052
CN1CCCC(n2nc(Cc3ccc(Cl)cc3)c3ccccc3c2=O)CC1 (stereo not given) [azelastine (hydrochloride)] + CN1CCN(C2=Nc3ccccc3Oc3ccc(Cl)cc32)CC1 [loxapine] | 0.0226 ± 0.0035
CC(C)[C@H](N)C(=O)OCCOCn1cnc2c(=O)nc(N)[nH]c21 [valacyclovir (hydrochloride)] + CN1CCN(C2=Nc3ccccc3Oc3ccc(Cl)cc32)CC1 [loxapine] | 0.0213 ± 0.0096
CC(C)NCC(O)COc1ccc(CCOCC2CC2)cc1 (stereo not given) [betaxolol (hydrochloride)] + CN1CCN(C2=Nc3ccccc3Oc3ccc(Cl)cc32)CC1 [loxapine] | 0.025 ± 0.003
CCCc1nn(C)c2c(=O)[nH]c(-c3cc(S(=O)(=O)N4CCN(C)CC4)ccc3OCC)nc12 [sildenafil (citrate)] + CN1CCN(C2=Nc3ccccc3Oc3ccc(Cl)cc32)CC1 [loxapine] | 0.024 ± 0.0028
CN(Cc1cnc2nc(N)nc(N)c2n1)c1ccc(C(=O)N[C@@H](CCC(=O)O)C(=O)O)cc1 [methotrexate] + CN1CCN(C2=Nc3ccccc3Oc3ccc(Cl)cc32)CC1 [loxapine] | 0.0222 ± 0.0022
CCOC(=O)/C=C(C)/C=C/C=C(C)/C=C/c1c(C)cc(OC)c(C)c1C [etretinate] + CN1CCN(C2=Nc3ccccc3Oc3ccc(Cl)cc32)CC1 [loxapine] | 0.0213 ± 0.0039

SMILES | food intake
CN(C)CCC=C1c2ccccc2C=Cc2ccccc21 [cyclobenzaprine (hydrochloride)] + CN1CCN(C2=Nc3ccccc3Oc3ccc(Cl)cc32)CC1 [loxapine] | 0.0221 ± 0.0063
C1CCN2C[C@@H]3C[C@@H](CN4CCCC[C@@H]34)[C@H]2C1 [(-)-sparteine (sulfate pentahydrate)] + CN1CCN(C2=Nc3ccccc3Oc3ccc(Cl)cc32)CC1 [loxapine] | 0.0235 ± 0.0013
CC[C@H]1OC(=O)C[C@@H](O)[C@H](C)[C@@H](O[C@@H]2O[C@H](C)[C@@H](O[C@H]3C[C@@](C)(O)[C@@H](O)[C@H](C)O3)[C@H](N(C)C)[C@H]2O)[C@@H](CC=O)C[C@@H](C)C(=O)/C=C/C(C)=C/[C@@H]1CO[C@@H]1O[C@H](C)[C@@H](O)[C@@H](OC)[C@H]1OC [Tylosin] + CN1CCN(C2=Nc3ccccc3Oc3ccc(Cl)cc32)CC1 [loxapine] | 0.0219 ± 0.0051
C=CCNC(N)=S [allylthiourea] + CN1CCN(C2=Nc3ccccc3Oc3ccc(Cl)cc32)CC1 [loxapine] | 0.0237 ± 0.003
C[N+]1(C)CCC(=C(c2ccccc2)c2ccccc2)CC1 [diphenmanil (methylsulfate)] + CN1CCN(C2=Nc3ccccc3Oc3ccc(Cl)cc32)CC1 [loxapine] | 0.0235 ± 0.0021
[F-].[Na+] [sodium fluoride] + CN1CCN(C2=Nc3ccccc3Oc3ccc(Cl)cc32)CC1 [loxapine] | 0.0241 ± 0.0018
CN1C(C(=O)Nc2ccccn2)=C(O)c2ccccc2S1(=O)=O [piroxicam] + CN1CCN(C2=Nc3ccccc3Oc3ccc(Cl)cc32)CC1 [loxapine] | 0.0225 ± 0.0032
CC1(C)O[C@@H]2C[C@H]3[C@@H]4CCC5=CC(=O)C=C[C@]5(C)[C@@]4(F)[C@@H](O)C[C@]3(C)[C@]2(C(=O)CO)O1 [triamcinolone (acetonide)] + CN1CCN(C2=Nc3ccccc3Oc3ccc(Cl)cc32)CC1 [loxapine] | 0.0224 ± 0.0033
COC(=O)Nc1nc2cc([S+]([O-])c3ccccc3)ccc2[nH]1 (stereo not given) [oxfendazole] + CN1CCN(C2=Nc3ccccc3Oc3ccc(Cl)cc32)CC1 [loxapine] | 0.0214 ± 0.0037
CC1CNc2c(cccc2S(=O)(=O)N[C@@H](CCCNC(=N)N)C(=O)N2CC[C@@H](C)C[C@@H]2C(=O)O)C1 (stereo not given in full) [argatroban (monohydrate)] + CN1CCN(C2=Nc3ccccc3Oc3ccc(Cl)cc32)CC1 [loxapine] | 0.0229 ± 0.002
CS(=O)(=O)c1ccc([C@@H](O)[C@@H](CO)NC(=O)C(Cl)Cl)cc1 [thiamphenicol] + CN1CCN(C2=Nc3ccccc3Oc3ccc(Cl)cc32)CC1 [loxapine] | 0.0228 ± 0.0025
CCCS(=O)(=O)Nc1ccc(F)c(C(=O)c2c[nH]c3ncc(-c4ccc(Cl)cc4)cc23)c1F [vemurafenib] + CN1CCN(C2=Nc3ccccc3Oc3ccc(Cl)cc32)CC1 [loxapine] | 0.012 ± 0.0047
CC(C)C(=O)c1c(C(C)C)nn2ccccc12 [ibudilast] + CN1CCN(C2=Nc3ccccc3Oc3ccc(Cl)cc32)CC1 [loxapine] | 0.0243 ± 0.0046
CN1C2=CC(=O)/C(=N\NC(N)=O)C=C2CC1S(=O)(=O)O (stereo not given) [carbazochrome (sodium sulfonate)] + CN1CCN(C2=Nc3ccccc3Oc3ccc(Cl)cc32)CC1 [loxapine] | 0.0296 ± 0.0057
Nc1ccn([C@@H]2CS[C@H](CO)O2)c(=O)n1 [lamivudine] + CN1CCN(C2=Nc3ccccc3Oc3ccc(Cl)cc32)CC1 [loxapine] | 0.0212 ± 0.003
Cc1ccc(C)c(OCCCC(C)(C)C(=O)O)c1 [Gemfibrozil] + CN1CCN(C2=Nc3ccccc3Oc3ccc(Cl)cc32)CC1 [loxapine] | 0.0247 ± 0.0069
CC(C)(C)C(=O)OCOC(=O)[C@@H]1N2C(=O)[C@@H](/N=C/N3CCCCCC3)[C@H]2SC1(C)C [pivmecillinam (hydrochloride)] + CN1CCN(C2=Nc3ccccc3Oc3ccc(Cl)cc32)CC1 [loxapine] | 0.0244 ± 0.0027
COc1ccc2[nH]c([S@@+]([O-])Cc3ncc(C)c(OC)c3C)nc2c1 [Esomeprazole (magnesium trihydrate)] + CN1CCN(C2=Nc3ccccc3Oc3ccc(Cl)cc32)CC1 [loxapine] | 0.0226 ± 0.0041
CC(CN1c2ccccc2Sc2ccccc21)N(C)C (stereo not given) [promethazine (hydrochloride)] + CN1CCN(C2=Nc3ccccc3Oc3ccc(Cl)cc32)CC1 [loxapine] | 0.0219 ± 0.0024
N=C(N)c1ccc(OCCCCCOc2ccc(C(=N)N)cc2)cc1 [pentamidine (isethionate)] + CN1CCN(C2=Nc3ccccc3Oc3ccc(Cl)cc32)CC1 [loxapine] | 0.0232 ± 0.0025
